Where “and” joins values, the source holds several entries; their conditions need not be identical. Equal entries are not always repeated. For part of these data: Measured potencies and affinities stand elsewhere. Calls of active or inactive are those of the source.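 How the source made its calls, unless noted: active means thallium flux through the channel raised or lowered by more than 3 SD from vehicle-only wells, actives on both sides; inactive means the rest.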
Experiments:
[1] = blockers of polyQ-driven CASP3 activation – cell-based (AID 1583); conditions: polyglutamine-induced caspase-3 activation, cell assay; stronger effect = higher value;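 tested at 10 µM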
[2] = yeast 75Q aggregation reduction – 75Q-TubU reporter (AID 1593); conditions: Yeast 75Q polyglutamine aggregation reporter
[3] = restoration of touch response, mutant HTT neurons – whole organism, C. elegans mechanosensory neurons, N-terminal huntingtin (AID 1599); conditions: C. elegans polyQ-huntingtin mechanosensory neurons, stronger effect = higher value
[4] = blockers of cytochrome c efflux from mitochondria – biochemical, purified mitochondria (AID 1603); conditions: stronger effect = lower value;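 further: mouse liver mitochondria challenged with calcium chloride; signal normalized to the plate average as 100%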
[5] = polyglutamine aggregate formation blockers (AID 1604); conditions: polyglutamine-induced protein aggregation inhibition assay; stronger effect = higher value; tested at 2.5 µM
[6] = glutamate transport activators, MN-1 cells, MN-1 cell line (AID 1612); conditions: MN-1 motor neuron cells, stronger effect = higher value;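 further: tested at 1 µM final; 0% = mean of DMSO vehicle wells on each plate; positive means more glutamate uptake than control and negative means less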
[7] = 75Q-TubH aggregate inhibition, S. cerevisiae, yeast (AID 1616); conditions: S. cerevisiae 75Q-TubH polyglutamine aggregation suppression; stronger effect = higher value
[8] = compounds altering viability of human ES cells (AID 493140; call rule not given here;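 further: cells exposed to compounds for four days before counting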); conditions: human embryonic stem cell survival screen; stronger effect = higher value
[9] = signal quenchers or enhancers, Cy5 substrate/SSB – biochemical, NIH Clinical Collection, E. coli SSB, artefact control for HCV NS3 helicase inhibitor project (AID 743268; call rule not given here); conditions: Cy5-oligo bound E. coli SSB, fluorescence interference
[10] = modulation of C. elegans fzo-1 (AID 1259413; call rule not given here;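 further: fzo-1 mutant C. elegans worms in liquid wells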); conditions: C. elegans fzo-1 modulator screen, mean read-out; stronger effect = higher value
[11] = galactose survival enhancers in mitochondrial complex I cybrids – cell-based, galactose medium, ATP luminescence, primary screen (AID 1645843;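 active means z-score of at least 1.8 in each of two replicates, scored against plate mean and spread of sample wells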;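 further: positive z means more ATP and so rescue of galactose-driven cybrid death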); conditions: complex I mutant cybrid cells, 72 h, stronger effect = higher value
F380Y/beta1 = assay: BK channel mutant inhibitors and activators – cell-based, U2OS BacMam, thallium flux, beta subunits, selectivity assay, profiling panel (AID 1259406); conditions: U2OS BacMam BK variants, at 30 µM;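 further: initial slope of Thallos dye fluorescence rise after thallium is added; log ratio against the mean of 0.3% DMSO vehicle wells on the same plate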
F380Y/beta4 = assay: as above; conditions: U2OS BacMam BK variants, at 30 µM
R275C = assay: as above; conditions: U2OS BacMam BK variants, at 30 µM
R275C/beta1 = assay: as above; conditions: U2OS BacMam BK variants, at 30 µM
R275C/beta2Delta = assay: as above; conditions: U2OS BacMam BK variants, at 30 µM
R275C/beta4 = assay: as above; conditions: U2OS BacMam BK variants, at 30 µM
R275C/Slo1WT/beta2 = assay: as above; conditions: U2OS BacMam BK variants, at 30 µM
[12] = P. berghei load reduction in hepatocytes – cell-based, HepG2, luciferase luminescence, HepG2 viability, primary screen (AID 624349; in the data active means parasite load remaining mostly below about 12%, no sharp cut-off; inactive means mostly above about 10%;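 further: 100% = mean of DMSO negative control wells on the same plate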); conditions: P. berghei liver stage in HepG2, luciferase luminescence, concentration not given here; parasite load remaining: stronger effect = lower value; viability: measured here: HepG2 viability without parasites

SMILES | inhibition [1] | score [2] | rescue above control [3] | cytochrome c release ratio [4] | inhibition of aggregation [5] | glutamate uptake change [6] | aggregation suppression score [7] | survival [8] | fluorescence ratio [9] | mean signal [10] | z-score [11] | log fold change Tl+ flux (F380Y/beta1) | log fold change Tl+ flux (F380Y/beta4) | log fold change Tl+ flux (R275C) | log fold change Tl+ flux (R275C/beta1) | log fold change Tl+ flux (R275C/beta2Delta) | log fold change Tl+ flux (R275C/beta4) | log fold change Tl+ flux (R275C/Slo1WT/beta2) | parasite load remaining [12] | viability [12]
C=C(CC)C(=O)c1ccc(OCC(=O)O)c(Cl)c1Cl | 6.66% | 0.22 | 6.67 | 0.63 | 30.1% | 5.34% | 0.145 | 25.6 (inactive) | 2.96 (active) | 255 (inactive) | -0.85 (inactive) and -0.03 (inactive) | 0.1 (inactive) | 0.0312 (inactive) | -0.00646 (inactive) | 0.0596 (inactive) | 0.0176 (inactive) | -0.0645 (inactive) | 0.0108 (inactive) | – | –
NC(=O)N1c2ccccc2C=Cc2ccccc21 | 9.92% | 1.24 | -11.1 | 1.51 | 83.1% | -6.72% | 1.82 | 26.6 (inactive) | 1.03 (inactive) | 259 (inactive) | 0.21 (inactive) and 0.34 (inactive) and 0.265 (inactive) | -0.00275 (inactive) | -0.00351 (inactive) | 0.0472 (inactive) | 0.00405 (inactive) | 0.0457 (inactive) | -0.0824 (inactive) | -0.0474 (inactive) | – | –
CC(=O)CCCCn1c(=O)c2c(ncn2C)n(C)c1=O | 49.3% | 1.37 | -11.6 | 0.83 | 60.9% | -0.27% | 1.44 | 14.1 (inactive) | 1.01 (inactive) | 250 (inactive) | 0.465 (inactive) and 0.86 (inactive) and 0.55 (inactive) | -0.00172 (inactive) | 0.0281 (inactive) | -0.0458 (inactive) | -0.0218 (inactive) | 0.00216 (inactive) | -0.0339 (inactive) | -0.000483 (inactive) | – | –
CCOC(=O)[C@H](CCc1ccccc1)N[C@@H](C)C(=O)N1Cc2ccccc2C[C@H]1C(=O)O | 20.2% | 1.04 | 4.28 | 0.82 | 37.2% | 3.41% | 1.35 | – | 1.02 (inactive) | 206 (inactive) | 0.72 (inactive) and 0.435 (inactive) | -0.0839 (inactive) | -0.00668 (inactive) | -0.00535 (inactive) | 0.0226 (inactive) | 0.0266 (inactive) | 0.0169 (inactive) | 0.0209 (inactive) | – | –
CN(C)CCC=C1c2ccccc2CCc2ccccc21 | 5.08% | 0.94 | 17.6 | 1.57 | 70.5% | -1.53% | 0.931 | 7.08 (inactive) | 0.94 (inactive) | 243 (inactive) | -0.73 (inactive) and -1.31 (inactive) | 0.103 (inactive) | 0.189 (active) | 0.07 (inactive) | 0.106 (inactive) | 0.128 (active) | 0.135 (active) | 0.00351 (inactive) | – | –
CN(C)C(=O)Oc1ccc[n+](C)c1 | 18.4% | 1.37 | -0.24 | 0.97 | 27% | -0.9% | 1.35 | – | 1.01 (inactive) | 265 (inactive) | 0.81 (inactive) and 0.62 (inactive) | 0.0465 (inactive) | -0.0469 (inactive) | -0.0114 (inactive) | -0.0401 (inactive) | 0.0292 (inactive) | -0.0147 (inactive) | 0.0451 (inactive) | 46.4% (inactive) and 38.1% (inactive) and 33.2% (inactive) | 90.6% and 93.2% and 82.1%
OCCN1CCN(CCCN2c3ccccc3Sc3ccc(Cl)cc32)CC1 | -20.9% | 0.86 | – | 1.23 | 49% | 5.53% | 0.889 | 1.67 (inactive) | 1.01 (inactive) | 256 (inactive) | -1.29 (inactive) and -1.32 (inactive) | 0.097 (inactive) | 0.284 (active) | -0.201 (active) | 0.341 (active) | -0.0309 (inactive) | 0.17 (active) | -0.0801 (inactive) | – | –
OC(CCN1CCCCC1)(c1ccccc1)C1CCCCC1 (stereo not given) | -21% | 1.21 | 1.37 | 1.32 | 88.9% | -20.9% | 1.42 | 3.42 (inactive) | 0.99 (inactive) | 211 (inactive) | -0.545 (inactive) and -0.525 (inactive) | 0.00768 (inactive) | 0.0698 (inactive) | -0.119 (active) | 0.105 (inactive) | -0.0882 (inactive) | 0.0638 (inactive) | 0.0146 (inactive) | – | –
CN(C)CCOC(C)(c1ccccc1)c1ccccn1 (stereo not given) | 9.79% | 1.23 | -5.3 | 0.7 | 77% | 7.08% | 1.46 | 6.42 (inactive) | 1.04 (inactive) | 230 (inactive) | 0.14 (inactive) and -0.05 (inactive) and 0.35 (inactive) | -0.0273 (inactive) | 0.0181 (inactive) | -0.00524 (inactive) | -0.0059 (inactive) | -0.00567 (inactive) | 0.0164 (inactive) | 0.0279 (inactive) | – | –
CC(C)NCC(O)c1cc(O)cc(O)c1 (stereo not given) | 11.6% | 1.21 | -1.18 | 0.62 | 83.9% | -18.3% | 1.15 | 10.4 (inactive) | 1.05 (inactive) | 261 (inactive) | 0.07 (inactive) and 1.61 (inactive) | 0.0393 (inactive) | -0.0531 (inactive) | 0.0473 (inactive) | -0.038 (inactive) | 0.0259 (inactive) | 0.0475 (inactive) | 0.0212 (inactive) | – | –
CCCNC(C)C(=O)Nc1ccccc1C (stereo not given) | 1.52% | 1.18 | -3.71 | 0.7 | 74.9% | 3.66% | 1.11 | 13.5 (inactive) | 0.103 (active) | 270 (inactive) | 0.075 (inactive) and 0.325 (inactive) and 0.175 (inactive) | 0.00249 (inactive) | 0.0146 (inactive) | -0.0216 (inactive) | -0.0631 (inactive) | 0.0403 (inactive) | -0.00233 (inactive) | 0.0338 (inactive) | – | –
CCCNC(=O)NS(=O)(=O)c1ccc(Cl)cc1 | 10.9% | 1.66 | -4.58 | 1.77 | 91% | -12.9% | 1.38 | 13.6 (inactive) | 0.93 (inactive) | 243 (inactive) | 0.8 (inactive) and 0.135 (inactive) | 0.0557 (inactive) | 0.0279 (inactive) | 0.0359 (inactive) | 0.0476 (inactive) | 0.0638 (inactive) | 0.017 (inactive) | -0.0244 (inactive) | – | –
CC(N=C(NC#N)Nc1ccncc1)C(C)(C)C (stereo not given) | – | – | – | – | – | – | – | 59.8 (inactive) | 0.97 (inactive) | 282 (inactive) | 0.04 (inactive) and -0.155 (inactive) and 0.65 (inactive) | 0.0184 (inactive) | 0.00227 (inactive) | 0.000868 (inactive) | 0.00651 (inactive) | -0.00406 (inactive) | -0.0193 (inactive) | -0.0219 (inactive) | – | –
CSc1ccc2c(c1)N(CCC1CCCCN1C)c1ccccc1S2 (stereo not given) | 43.3% | 0.94 | 0 | 0.4 | 7.32% | -2.39% | 0.91 | 2.08 (inactive) | 1.05 (inactive) | 275 (inactive) | -1.38 (inactive) and -1.5 (inactive) and -2.41 (inactive) | 0.338 (active) | 0.259 (active) | -0.424 (active) | 0.517 (active) | -0.136 (active) | 0.753 (active) | -0.146 (active) | – | –
CC(=O)Nc1nnc(S(N)(=O)=O)s1 | 12.8% | 1.01 | 21.8 | 0.85 | -6.35% | 5.19% | 1.12 | 10.5 (inactive) | 1.01 (inactive) | 242 (inactive) | 0.625 (inactive) and 0.37 (inactive) | 0.0405 (inactive) | 0.0426 (inactive) | 0.0184 (inactive) | -0.00169 (inactive) | 0.0403 (inactive) | 0.00614 (inactive) | 0.0491 (inactive) | – | –
CN(C)CCCN1c2ccccc2CCc2ccccc21 | -29.3% | 1.28 | 5.01 | 1.3 | 41% | 5.43% | 1.2 | 8.08 (inactive) | – | 235 (inactive) | -0.9 (inactive) and -0.525 (inactive) and -0.59 (inactive) | 0.0217 (inactive) | 0.133 (active) | 0.0455 (inactive) | 0.104 (inactive) | 0.158 (active) | 0.109 (inactive) | 0.0178 (inactive) | – | –
NS(=O)(=O)c1cc2c(cc1C(F)(F)F)NCNS2(=O)=O | -8.77% | 1.38 | -10.8 | 0.95 | 91.6% | -18.5% | 1.31 | 23.1 (inactive) | 1.02 (inactive) | 224 (inactive) | 1.47 (inactive) | 0.0232 (inactive) | 0.0329 (inactive) | -0.0328 (inactive) | -0.0725 (inactive) | 0.0545 (inactive) | 0.0202 (inactive) | 0.0133 (inactive) | – | –
CCN(CC)CCOC(=O)c1ccc(N)cc1 | 9.09% | 1.48 | -15 | 1.16 | 23.9% | 22.4% | 1.46 | 15.7 (inactive) | 1.06 (inactive) | 231 (inactive) | 0.17 (inactive) and -0.015 (inactive) | -0.0732 (inactive) | 0.0148 (inactive) | -0.00878 (inactive) | -0.0214 (inactive) | 0.0278 (inactive) | -0.0586 (inactive) | -0.013 (inactive) | – | –

— PubChem BioAssay
